Screens: PubChem BioAssay, National Center for Advancing Translational Sciences (NCATS)
Compounds with a hit are over-represented: about 7.5% of the library has one in this group of screens.
TSHR antag – antagonists of human thyroid stimulating hormone receptor. 0.2% of 330,000 active. AID 504810. TSHR-expressing cells, TSH-stimulated cAMP HTRF, 2 h; active compounds read low. P16473. activity change, negative = inhibition, % at 11.5 µM;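 active means activity change below a set negative limit, meaning inhibition stronger than a set level, cut at about -70% in these data; inconclusive means activity change between two set negative limits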
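Read-out is FRET at 665 nm (cryptate excitation 337 nm) from a cryptate-tagged anti-cAMP antibody, competed by cell cAMP against cAMP-d2. Compounds are tested on freshly harvested TSHR cells challenged with 4nM TSH (EC80) for 2 hours at 37 deg C.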
VP16 counter – counter-screen for ROR gamma inhibitors: Gal4-VP16 reporter. Drosophila S2 Gal4-VP16 UAS-luciferase, luminescence, 20 h. AID 2546. 3.5% of 310,000 active. Potency, µM (series often up to 53.6 µM), actives largely listed as inhibitors;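 further: Gal4-VP16 expression switched on by copper sulfate through the metallothionein promoter; nearly all actives have a fitted effect of over 50% in size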
ELG1 DNA repair – inhibitors of ELG1-dependent DNA repair in HEK293T cells; HEK293T ELG1-luciferase reporter, luminescence, 16 h; DNA damage induced by 5-fluorouridine; 2.3% of 330,000 active; Potency, µM (doses to about 46.1 µM), usual class: inhibitors; further: nearly all actives have a fitted effect of over 55% in size
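Step one: seed 2,000 cells per well. Step two: pin-transfer compound or DMSO alongside 5-fluorouridine. Step three: incubate 16 hr, 37 °C, 5% CO2. Step four: add ONE-Glo, wait 30 min, read luminescence.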
B2AR arrestin – beta2AR (human) beta-arrestin recruitment activity | Potency, µM (titrated, usually from 46.1 µM), actives largely listed as activators | P07550 | AID 492947 | 0.02% of 330,000 active | beta-arrestin recruitment to beta2AR, cell-based reporter; further: nearly all actives have a fitted effect of over 65% in size
RORg inh – inhibitors of mouse ROR gamma transcriptional activity; P51450; 5.4% of 310,000 active; Drosophila S2 Gal4-RORgamma UAS-luciferase reporter, 20 h; AID 2551; Potency, µM (highest dose often 53.6 µM), usual class: inhibitors; further: nearly all actives have a fitted effect of over 60% in size
Target sequence (P51450 whole entry, looked up, the tested form may be a part): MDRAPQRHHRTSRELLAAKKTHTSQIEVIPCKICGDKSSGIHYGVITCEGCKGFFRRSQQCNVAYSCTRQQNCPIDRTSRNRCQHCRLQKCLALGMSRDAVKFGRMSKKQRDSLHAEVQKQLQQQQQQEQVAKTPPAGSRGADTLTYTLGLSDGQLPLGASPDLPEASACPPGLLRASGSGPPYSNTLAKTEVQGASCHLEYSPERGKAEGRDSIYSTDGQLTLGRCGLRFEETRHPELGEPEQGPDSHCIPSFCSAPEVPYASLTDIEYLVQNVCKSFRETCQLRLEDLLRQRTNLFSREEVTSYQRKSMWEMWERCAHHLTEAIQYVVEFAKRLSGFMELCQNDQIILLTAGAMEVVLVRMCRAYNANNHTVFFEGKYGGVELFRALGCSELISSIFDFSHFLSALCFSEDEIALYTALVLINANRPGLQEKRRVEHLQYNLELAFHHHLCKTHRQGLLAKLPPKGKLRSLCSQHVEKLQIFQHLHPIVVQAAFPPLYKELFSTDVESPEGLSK
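Stable Schneider cell line, Gal4 DNA-binding domain fused to ROR gamma, UAS-luciferase. Cmpd 1 hr RT → CuSO4 700 uM final → 20 hr RT → luciferase reagent 10 min → luminescence.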
Hits are given with their value; i = inactive; ? = inconclusive; nt = not tested or not shown; [ ] = dose if it differs, or a comment. Unless noted, the call rests on the fitted dose curve; in most records, active means well fitted curve in the direction sought with a large enough effect; inconclusive means small, poorly fitted or top-dose-only effect, or another doubt; inactive means no such curve, though single readings can be large; an effect the other way counts as inactive or inconclusive.

SMILES	TSHR antag	VP16 counter	ELG1 DNA repair	B2AR arrestin	RORg inh
O=C(/C=C/c1ccccc1)NC(NC(=S)Nc1ccc(C(=O)O)cc1)C(Cl)(Cl)Cl (centres undefined)	i	i	i	i	i[10 µM]
CCCCCCCCCC(=O)N[C@@H]1c2cc(OC)c(OC)cc2C[C@H]1O	i	nt	?	i	nt
O=C(O)COc1ccc(Nc2ccccc2)cc1	i	i	i	i	i
CC(C)(C)c1ccc(C2=CSC3=NCCN23)cc1	i	i	i	i	10µM
C=C(C)C1Cc2c(C)nn(-c3cccc4cccnc34)c2C1 (centres undefined)	i	i	?	i	14µM
N#C/C(=C/c1ccc(N2CCOCC2)o1)c1ccc(Br)cc1	i	5.6µM	?	i	i
C=CCn1c(SCC(=O)N(C)C2CCS(=O)(=O)C2)nnc1-c1ccccc1 (centres undefined)	i	nt	i	i	nt
CC(C)CN(C(=O)c1cccs1)C1CCS(=O)(=O)C1 (centres undefined)	i	nt	i	i	nt
Cc1nc2cnc(N3CCNCC3)nc2n(-c2ccccc2)c1=O	nt	i	nt	nt	i
CC(C)(C)c1ccc(C(=O)Nc2ccc(CC(=O)O)cc2)o1	i	0.79µM	i	i	0.79µM
Cc1cccc(NC(=O)CSc2nc3nc4c(cc3c(=O)n2-c2ccccc2)CCCC4)c1	i	i	14.6µM	i	i
Cc1cnc(NC(=O)C2CC(=O)N(c3cccc(Cl)c3)C2)s1 (centres undefined)	i	i	?	i	i
NS(=O)(=O)c1ccc(NC(=S)NC2CCCCCC2)cc1	i	i	i	i	i
NC(=S)Nc1ccc(Cl)cc1Cl	i	i	i	i	i
CCCc1cc2c(=O)c(-c3ccc4c(c3)OCCO4)coc2cc1OS(C)(=O)=O	i	i	?	i	?
COc1ccc(CC(=O)Nc2nc(-c3ccc(OC)c(OC)c3)cs2)cc1OC	i	?	18µM	i	?
CCC1CCCCN1C(=S)NC(=O)c1ccc(F)c(S(=O)(=O)N2CCOCC2)c1 (centres undefined)	i	1.6µM	?	i	0.56µM
N#Cc1ccsc1NC(=O)CCc1ccccc1	i	?	?	i	?
COc1cc2nc(CN(C)Cc3nc4ccccc4c(=O)[nH]3)[nH]c(=O)c2cc1OC	i	3.5µM	?	i	1.6µM
COC(=O)c1ccc(C(NC(=O)OCc2ccccc2)/C(C)=C/[C@@H](C)C(=O)NCc2nn(-c3ccccc3)nc2C)cc1 (some centres undefined)	nt	i	nt	nt	i
CSc1nc(NC2CCCC2)c([N+](=O)[O-])c(NC2CCCC2)n1	nt	i	nt	nt	i
CCCCCN(C(=O)CCC(=O)OCc1ccc(Cl)cc1Cl)c1c(N)n(CCCC)c(=O)[nH]c1=O	i	nt	i	i	nt
O=C(COc1ccc(Cl)cc1Cl)NNC(=S)NC(=O)c1ccco1	i	?	i	i	11.2µM
Nc1ncnc2c1ncn2[C@@H]1O[C@H](CNC(=O)[C@H]2CCC(=O)N2)[C@@H](O)[C@H]1O	i	nt	?	i	nt
COc1cc(C(=O)NC(=S)Nc2ccccc2N2CCOCC2)cc(OC)c1OC	i	i	i	i	i
SMILES	TSHR antag	VP16 counter	ELG1 DNA repair	B2AR arrestin	RORg inh
COc1ccccc1C(=O)NCCC(=O)NCC1CCCCC1	i	nt	i	i	nt
O=C(c1ccc(CS(=O)(=O)c2ccc(Br)cc2)o1)N1CCN(c2ccccn2)CC1	i	i	18.4µM	i	i
CCOc1ccc(OCCC(=O)OCC(=O)NCc2ccc(Cl)cc2)cc1	i	nt	?	i	nt
COc1cc(OC)cc(C(=O)NNc2nc3cc4c(cc3s2)OCO4)c1	i	13µM	i	i	4.5µM
OCCC1CN(Cc2cnc(-c3ccc(Cl)cc3)nc2)CCN1C1CCCC1 (centres undefined)	i	i	6.5µM	i	i
CCCCc1ccc(NC(=S)N2CCN(c3ccccn3)CC2)cc1	i	?	i	i	15.8µM
Cc1ccc(-c2nc(-c3ccccc3)no2)c(Cl)c1	i	7.1µM	?	i	10µM
COCC(=O)N1CCC2(CCCN(Cc3ccc(C#N)cc3)C2)CC1	nt	i	nt	nt	i
O=C(Nc1ccc2oc(-c3cccnc3)nc2c1)c1cc2ccccc2o1	nt	i	18µM	i	i
O=C(N/N=C/c1ccc([N+](=O)[O-])o1)c1ccc(O)cc1	i	13µM	i	i	11µM
CCOC(=O)c1c(N)sc2c1CCN(Cc1ccccc1)C2	nt	i	nt	nt	i
CCC(C)[C@H](NC(=O)NCc1ccc(F)cc1)C(=O)O (some centres undefined)	i	i	?	i	i
COc1ccc(Oc2cccc(Cl)c2CNC(=O)CCC(=O)O)cc1	i	i	i	i	i
CCCC(=O)C1=C(O)C(c2cccc(Oc3ccccc3)c2)CCC1=O (centres undefined)	i	?	18.3µM	i	12.6µM
Cn1cc(-c2nc3cnc(N4CCOCC4)nc3n(CCC#N)c2=O)c2ccccc21	nt	i	nt	nt	i
CCCC(=O)Oc1ccc(C2NC(=O)c3ccccc3O2)cc1 (centres undefined)	i	i	?	i	i
O=C(N/N=C/c1ccc2c(c1)OCO2)c1ccc2c(c1)OCO2	i	i	?	i	i
Cc1[nH]c2ccc(-c3n[nH]c(=S)n3-c3ccc(Br)cc3)cc2c1C	i	i	i	i	7.9µM
COc1ccc(-c2nc(-c3ccncc3)no2)c(OC)c1	i	?	?	i	7.9µM
Cc1c(F)cccc1NS(=O)(=O)c1ccc2c(c1)c(C)cc(=O)n2C	i	?	i	i	i
COC1=C(C(=O)c2ccccc2)C(=O)C2(CC=C(C)C)C[C@H](C(=O)OCC(F)(F)F)C(C)(C)[C@@]1(CC=C(C)C)C2=O (tested in a mixture with another compound)	nt	i	nt	nt	i
COC(=O)[C@H](COC(C)(C)C)NC(=O)O[C@@H]1Cc2cc(Br)ccc2O[C@H]1c1cccc(OC)c1	nt	i	nt	nt	i
CCCCC(=O)Nc1ccc(NC(=S)NC(=O)c2cccs2)cc1OC	i	?	i	i	10µM
Cc1ccc(C(=O)N/C(=C\c2ccco2)C(=O)N2CCCCC2)cc1	i	i	i	i	i
CCCCN(CCCC)/C(N)=N/c1nc(C)cc(C)n1	i	i	i	i	i
Cc1cc(=S)nc(-c2ccccn2)[nH]1	i	?	?	?	0.794µM
CCOc1cc([N+](=O)[O-])cc2c1C(=O)Nc1ccccc1O2	i	i	7.3µM	i	i
Cn1ccnc1C1CCCCN1C(=O)c1cc(COc2ccc(F)cc2F)on1 (centres undefined)	i	i	i	i	i
C[C@@H]1C(=O)O[C@H]2[C@@H](O)[C@@]34[C@H]5CC(C(C)(C)C)[C@]36[C@@H](OC(=O)[C@@H]6O)O[C@@]4(C(=O)O5)[C@@]12O (some centres undefined)	nt	i	nt	nt	i
Cc1cc(NC(=S)Nc2cccc3ccccc23)n[nH]1	i	5.01µM	i	i	2.82µM
